Source: PubChem BioAssay (Tox21)
Records with an inconclusive call do not appear. A call without a number means that no potency is given here. A number with no mark means an inactive call. Calls of active or inactive are those of the source. Calls follow the shape of the dose curve; as a rule, active = well fitted activation curve with a large enough effect in the repeat runs; inconclusive = weak or mixed curves; inactive = flat fitted curve, though single readings scatter.

Assay: A CellTox Green Cytotoxicity Assay to monitor cytotoxicity in HEK293 cells - 40 hour (AID 1224871); also: nearly all actives have a fitted effect of over 45% in size
Details: CellTox Green fluorescence; series mostly up to 76.8 µM
Source text: National Center for Advancing Translational Sciences [NCATS]
NIH Chemical Genomics Center [NCGC]
U.S. Environmental Protection Agency [EPA]
National Institutes of Environmental Health Sciences [NIEHS]
National Toxicology Program [NTP]
Cell-based models are critical for drug discovery. Determining the natural cytotoxic effects resulting from test compounds is an essential research activity. A CellTox Green Cytotoxicity Assay to monitor cytotoxicity in real time of continues cell culture during 40 hours of the compound treatment was used to screen Tox21 10K library compounds in Hek293 cells. CellTox Green Cytotoxicity Assay is a nonlytic, homogeneous, biofluorescent method to measure cytotoxicity in cell culture after experimental manipulation. The assay system uses a proprietary asymmetric cyanine dye that is excluded from viable cells but preferentially stains the dead cell's DNA. […] Viable cells produce no appreciable increases in fluorescence. Therefore, the fluorescence signal produced by the binding interaction with dead cell DNA is proportional to cytotoxicity.
The mixture of Hek293 cell suspension and reagents were dispensed at 600cells/6 ul/well in 1536-well tissue culture treated black solid bottom plates using a Multidrop dispenser. After the assay plates were incubated at a 37 C/5% CO2 incubator for 5 hours, 23 nL of compounds dissolved in DMSO, positive and negative controls was transferred to the assay plate by a pintool work station. The plates were incubated at 37 C for 40 hours. The fluorescence intensity were measured at 0h, 8h, 16h, 24h, 32h and 40h time points using ViewLux plate reader during compound treatment.
Potency is read from the fitted curve at half-maximal effect.

| SMILES | Potency | cytotoxicity increase |
| --- | --- | --- |
| CCN(Cc1cccc(S(=O)(=O)O)c1)c1ccc(C(=C2C=CC(=[N+](CC)Cc3cccc(S(=O)(=O)[O-])c3)C=C2)c2ccccc2)cc1 | inactive |  |
| CCCCN(CCCC)CCCOC(=O)c1ccc(N)cc1 | inactive |  |
| Cc1ccc(/C=N/n2c(-c3ccccc3)csc2=S)cc1 | inactive |  |
| O=C(Nc1ccc([N+](=O)[O-])cc1)Nc1ccc([N+](=O)[O-])cc1 | 13.4 µM (active) |  |
| CCCCC(CC)C(=O)OCCOCCOCCOCCOC(=O)C(CC)CCCC (stereo not given) | inactive |  |
| c1ccc(COCc2ccccc2)cc1 | inactive |  |
| CCC1(C)CC(=O)NC1=O (stereo not given) | inactive |  |
| Nc1ccc(C(=O)OCCCOC(=O)c2ccc(N)cc2)cc1 | inactive |  |
| O=C(CCCCCCCCC#CI)Oc1ccccc1 | inactive |  |
| C=CC(=O)NCOCC(C)C | inactive |  |
| COC(=O)Nc1nc2ccc(C(=O)c3cccs3)cc2[nH]1 | inactive |  |
| O=C(C(=O)c1ccccc1)c1ccccc1 | inactive |  |
| CCCCCCCCCCCCCCCCBr |  | -0.351% [at 15.8 µM] |
| COCC(O)CO (stereo not given) | inactive |  |
| Cc1cc(OI)c(C(C)C)cc1-c1cc(C(C)C)c(OI)cc1C | inactive |  |
| NC(=O)N(O)[C@@H]1COc2cc(OCc3ccccc3)ccc21 | inactive |  |
| CC(=O)[C@H]1CC[C@H]2[C@@H]3C=CC4=CC(=O)CC[C@@]4(C)[C@@H]3CC[C@]12C | inactive |  |
| CCCC1C(CC)=CC(CC)=CN1c1ccccc1 (stereo not given) | inactive |  |
| CCNC(=O)N1CCN(CCCC(c2ccc(F)cc2)c2ccc(F)cc2)CC1 | inactive |  |
| C(=C\c1ccccc1)/CN1CCN(C(c2ccccc2)c2ccccc2)CC1 | inactive |  |

| SMILES | Potency | cytotoxicity increase |
| --- | --- | --- |
| COc1ccc([C@@H]2Sc3ccccc3NC(=O)[C@@H]2O)cc1 | inactive |  |
| C[N+]1(C)CCC(=C(c2ccccc2)c2ccccc2)CC1 | inactive |  |
| COCCOC | inactive |  |
| COC(=O)c1cc(Cl)ccc1NS(=O)(=O)C(F)(F)F | inactive |  |
| CC(C)(C)C(=O)O | inactive |  |
| CC(N)CN (stereo not given) | inactive |  |
| CC1=C(/C=C/C(C)=C\C=C\C(C)=C\C(=O)O)C(C)(C)CCC1 | 49 µM (active) |  |
| Cc1cc(O)c2c(O)c3c(O)cccc3cc2c1 | inactive |  |
| CCCCCCCCCCCC(=O)[O][Sn]([CH2]CCC)([CH2]CCC)[O]C(=O)CCCCCCCCCCC | 6.74 µM (active) |  |
| C[Si](NC1CCCCC1)(NC1CCCCC1)NC1CCCCC1 | inactive |  |
| Nc1nc(Cl)nc2c1ncn2[C@@H]1O[C@H](CO)[C@@H](O)[C@@H]1F | inactive |  |
| CC1(C)O[C@@H]2C[C@H]3[C@@H]4CCC5=CC(=O)C=C[C@]5(C)[C@H]4[C@@H](O)C[C@]3(C)[C@]2(C(=O)CO)O1 | inactive |  |
| CO[C@H]1O[C@H](CO)[C@@H](O)[C@H](O)[C@H]1O | inactive |  |
| CO[Si](C)(OC)OC | inactive |  |
| C1COCO1 | inactive |  |
| CC(CCc1ccc2c(c1)OCO2)NN (stereo not given) | inactive |  |
| Cc1c(C(=O)NN2CCCCC2)nn(-c2ccc(Cl)cc2Cl)c1-c1ccc(Cl)cc1 | inactive |  |
| C[C@]12CCC(=O)C=C1C=C[C@@H]1[C@@H]2CC[C@@]2(C)[C@H]1CC[C@@]21CCC(=O)O1 | inactive |  |
| O=C(OCCOCCO)c1ccccc1Nc1cccc(C(F)(F)F)c1 | 2.39 µM (active) |  |
| C=CC(C)(C)CC(=O)OC | inactive |  |
